The list is not random: actives were taken first. Their share in the collection is about 19%.
TDP1 cell CPT: growth inhibition of DT40 Tdp1-/-;hTDP1 cells with camptothecin (screen for TDP1 inhibitors); chicken DT40 Tdp1-/-;hTDP1 cells + 20 nM CPT, ATP luminescence, 48 h; Potency, µM (titrated, usually from 46.2 µM), without a hit: top-dose activity change, negative = growth inhibition, actives largely listed as inhibitors; 12% of 420,000 active; further: nearly all actives have a fitted effect of over 55% in size
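Chicken DT40 Tdp1-/- cells stably complemented with human TDP1 were seeded at 400 cells/well in medium containing 20 nM camptothecin, exposed to pin-transferred compounds, and grown at 37 °C for at least 48 hr. Viability was read as ATP luminescence.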
VP16 counter: Gal4-VP16 reporter inhibition counter-screen; Drosophila S2 Gal4-VP16 UAS-luciferase, luminescence, 20 h; Potency, µM (highest dose often 53.6 µM), inactives show top-dose activity, negative = inhibition, usual class: inhibitors; 3.5% of 310,000 active; AID 2546;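 further: Gal4-VP16 expression switched on by copper sulfate through the metallothionein promoter; nearly all actives have a fitted effect of over 50% in size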
DT40 TDP1 no CPT: qHTS for Inhibitors of human tyrosyl-DNA phosphodiesterase 1 (TDP1): qHTS in cells in absence of CPT; DT40 Tdp1-/- hTDP1 cells, no CPT, ATP luminescence, 48 h; Potency, µM (highest dose often 46.2 µM), without a hit: top-dose activity change, negative = growth inhibition, actives largely listed as inhibitors; 15% of 420,000 active; AID 686978, 2013; further: nearly all actives have a fitted effect of over 55% in size
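Stably hTDP1-transfected Tdp1-null chicken DT40 cells were treated with library compounds minus camptothecin and grown for at least 48 hr at 37 °C, after which cellular ATP was quantified by luminescence.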
TDP1 inh: inhibitors of human tyrosyl-DNA phosphodiesterase TDP1 | Q9NUW8 | recombinant TDP1, AlphaScreen DNA substrate cleavage | Potency, µM (doses to about 130 µM), without a hit: top-dose activity change, negative = inhibition, actives largely listed as inhibitors | 0.28% of 350,000 active | AID 485290; further: nearly all actives have a fitted effect of over 40% in size
Target sequence (Q9NUW8 whole entry, looked up): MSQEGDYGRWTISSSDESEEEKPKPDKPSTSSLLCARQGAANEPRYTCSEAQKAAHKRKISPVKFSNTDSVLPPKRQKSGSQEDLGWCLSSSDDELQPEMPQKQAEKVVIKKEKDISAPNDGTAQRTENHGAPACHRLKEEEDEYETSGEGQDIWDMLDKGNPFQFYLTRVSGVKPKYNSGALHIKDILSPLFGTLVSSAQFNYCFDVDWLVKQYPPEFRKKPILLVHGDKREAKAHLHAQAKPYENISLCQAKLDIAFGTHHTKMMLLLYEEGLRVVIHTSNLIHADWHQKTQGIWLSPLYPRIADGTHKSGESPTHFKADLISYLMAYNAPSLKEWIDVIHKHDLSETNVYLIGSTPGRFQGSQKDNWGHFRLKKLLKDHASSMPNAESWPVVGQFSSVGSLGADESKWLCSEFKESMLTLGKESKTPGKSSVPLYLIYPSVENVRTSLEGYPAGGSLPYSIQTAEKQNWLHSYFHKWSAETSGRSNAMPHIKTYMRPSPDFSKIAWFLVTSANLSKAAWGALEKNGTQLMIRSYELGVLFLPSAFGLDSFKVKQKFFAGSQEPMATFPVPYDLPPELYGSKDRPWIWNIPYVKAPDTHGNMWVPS
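Recombinant human Tdp1 (E. coli-expressed, 1 nM final) preincubated with compounds 15 min at room temperature, then 5'-biotin/3'-phosphotyrosine-FITC DNA substrate (15 nM final) added for 5 min. AlphaScreen beads (10 ug/ml final) added 10 min; cleavage lowers signal.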
RORg inh: ROR gamma (mouse) transcription inhibition | P51450 | Drosophila S2 Gal4-RORgamma UAS-luciferase reporter, 20 h | Potency, µM (doses to about 53.6 µM), without a hit: at the highest dose activity change, negative = inhibition, usual class: inhibitors | 5.4% of 310,000 active | AID 2551; further: nearly all actives have a fitted effect of over 60% in size
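A Gal4/UAS one-hybrid system in insect cells: metallothionein-promoter Gal4–ROR gamma fusion plus Photinus luciferase reporter. Copper sulfate 700 uM final, 20 hr ambient incubation, luminescent detection after 10 min with reagent.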
* hit, by the source's call; ? = inconclusive; · = no result shown; [ ] = dose if it differs, or a comment. The call rests on the fitted dose curve; in most records, active means well fitted curve in the direction sought with a large enough effect; inconclusive means small, poorly fitted or top-dose-only effect, or another doubt; inactive means no such curve, though single readings can be large; an effect the other way counts as inactive or inconclusive. On the % scale 0 is the no-effect control and ±100 the full control effect; potency means the concentration at half of the fitted maximal effect.

SMILES	TDP1 cell CPT	VP16 counter	DT40 TDP1 no CPT	TDP1 inh	RORg inh
ON=C1CCC2CCCCC2C1 (stereo not given)	-4%	·	-12%	·	·
COc1ccc2nc(NC(=O)c3cccc(OCc4c(C)noc4C)c3)sc2c1	3.3µM*	?	2.9µM*	-10%	11µM*
Cc1cc(N2CCC(C)CC2)nc2ccc(NC(=O)/C=C/c3cccc(Cl)c3)cc12	6.5µM*	·	4.1µM*	6%	·
Cc1nnc(Sc2cc(C(=O)NC3CC3)c3ccccc3n2)s1	?	-9%	7.3µM*	·	-3%
O=C(COC(=O)c1ccccc1Br)NC(=O)NCc1ccccc1	-4%	·	13%	-3%	·
CCC(C)N(CCNC(=O)c1ccc2c(c1)NC(=O)c1ccccc1S2)C1CCCCC1 (stereo not given)	15µM*	-18%	2.9µM*	5%	-22%
C=CCNC(=O)CN(c1ccc(F)c(Cl)c1)S(C)(=O)=O	-20%	-4%	-2%	-2%	6%
CCOc1cc(Cl)c(NC(=O)c2ccco2)cc1OCC	-1%	-6%	-24%	5%	10%
CCCCCC(=O)N[C@@H](c1ccccc1)[C@@H](O)C(=O)O[C@H]1C[C@@]2(O)[C@@H](OC(=O)c3ccccc3)C3[C@](C)(C(=O)[C@H](OC(C)=O)C(=C1C)C2(C)C)[C@@H](O)C[C@H]1OC[C@@]31OC(C)=O (stereo not given in full)	0.12µM*	?	0.1µM*	·	?
O=C(Nc1nnc(-c2ccc3c(c2)CCCC3)o1)c1ccccc1	5.2µM*	0.1µM*	5.8µM*	13%	0.28µM*
COc1ccc(Cn2ccc3nc(C)c(C(=O)NCc4ccc(C)cc4)cc3c2=O)cc1	26µM*	·	?	5%	·
O=C(CNc1cccc(S(=O)(=O)N2CCCC2)c1)Nc1ccc(C(F)(F)F)cc1	16µM*	·	15µM*	-6%	·
CCSc1cc(C)nc2ncnn12	-13%	7%	7%	0%	-12%
CCOc1ccc(-c2n[nH]c(=S)c3ccccc23)cc1	23µM*	10µM*	?	·	7.1µM*
FC(F)(F)c1ccc(C2Nc3cccc4cccc(c34)N2)cc1	?	6%	?	1%	1%
Cc1ccc(NC(=O)c2cc(S(=O)(=O)N3CCCCC3)ccc2N2CCOCC2)cc1	-20%	·	?	·	·
COc1ccc(C2C(C#N)=C(N)N(c3ccccc3)C3=C2C(=O)CCC3)cc1Cn1cc([N+](=O)[O-])cn1 (stereo not given)	?	1%	?	3%	-37%
Cc1ccc(N2CCN(C(CCc3ccccc3)C(=O)Nc3c(C)cccc3C)CC2)cc1 (stereo not given)	?	·	15µM*	·	·
CN(C(=O)CCN1C(=O)c2ccccc2C1=O)C1CCCCC1	0%	4%	3%	3%	7%
CC1(c2ccc(O)cc2)NC(=O)N(c2ccccc2)N1 (stereo not given)	33%	9%	2%	2%	25%
Cc1cc2c(c(N3CCOCC3)n1)C(=O)OC2	-15%	1%	-4%	-1%	2%
C=CCOc1ccc(/C=N/Nc2ccccn2)cc1OC	-28%	?	26µM*	11%	3%
O=C(CNc1ccc2ccccc2c1)N/N=C/c1ccc([N+](=O)[O-])o1	15µM*	?	21µM*	-3%	-18%
CCCC1(C(=O)OCC)NC(c2ccc(N(C)C)cc2)C2C(=O)N(c3ccc(OCC)cc3)C(=O)C21 (stereo not given)	-3%	0%	0%	6%	?
COc1ccc(NC(=O)CN(C)C(=O)c2ccc(=O)[nH]c2)cc1	3%	?	13%	1%	?
SMILES	TDP1 cell CPT	VP16 counter	DT40 TDP1 no CPT	TDP1 inh	RORg inh
O=C(c1ccccc1)C1Oc2ccccc2C2CC(c3cccs3)=NN12 (stereo not given)	7%	-17%	-19%	1%	14%
Cc1ccc(C)c(N2CCN(C(=O)C3CCN(S(=O)(=O)c4c(C)noc4C)CC3)CC2)c1	10µM*	?	8.2µM*	·	?
Cc1ccc(NC(=S)N(CCN2CCOCC2)Cc2ccccc2F)cc1Cl	-19%	?	?	6%	10µM*
O=C(c1cccnc1Cl)N(Cc1ccccc1)Cc1ccccc1	?	?	9.2µM*	1%	21%
Cc1cc2c(cc1NC(=O)c1ccc(C(C)(C)C)cc1)n(C)c(=O)c(=O)n2C	23µM*	·	26µM*	6%	·
COc1ccc(/C=C/C(=O)N2CCN(S(=O)(=O)c3ccccc3)CC2)cc1OC	-7%	-10%	?	-1%	18%
Cc1cc2nc(-c3ccc(OCc4ccccc4C)cc3)cc(C(F)(F)F)n2n1	?	·	16µM*	-2%	·
COc1cc(OC)c(/C=N/n2c(C3CCCCC3)n[nH]c2=S)c(OC)c1	-2%	-2%	?	·	-35%
Cc1ccc2c(c1)C(O)(CC(=O)c1ccc3c(c1)OCO3)C(=O)N2 (stereo not given)	-8%	10%	-19%	0%	?
CCc1ccc(C(=O)/C=C/c2cnn(C)c2C)s1	?	8.9µM*	-23%	8%	5.6µM*
COc1ccc(NC(=O)CSc2nc3n[nH]c(C)c3c(=N)n2-c2ccc(Cl)c(C)c2)cc1OC	-16%	?	?	-7%	?
Cc1ccccc1Nc1c(-c2cccnc2)nc2cccc(C)n12	?	-13%	21µM*	3%	-5%
CCN(C(=O)COC(=O)c1ccc2[nH]c(C)c(C)c2c1)c1c(N)n(Cc2ccccc2)c(=O)[nH]c1=O	18µM*	·	-30%	·	·
O=C(Nc1ccncc1)Nc1cccc(Cl)c1	?	-4%	-23%	2%[56.1 µM]	23%
O=C(c1cnn(-c2ccc(F)cc2)c1-n1cccc1)N1CCN(c2ccc(Cl)cc2)CC1	·	·	·	0%	·
O=[N+]([O-])c1cc([N+](=O)[O-])c(Oc2ccc(F)cc2)cc1NN1CCCCC1	-14%	-4%	-8%	·	-7%
Cc1ccc(C(=O)N/C(=C/c2ccco2)C(=O)Nc2cccc(C(=O)O)c2)cc1	3%	4%	29%	-11%	-18%
Cc1cnc(NC(=O)c2cc3c(s2)CCCC3)s1	-29%	7.1µM*	-23%	8%	2µM*
O=C(CNC(=O)C1CCCCC1)OCc1cc(=O)oc2ccc3ccccc3c12	?	?	?	0%	-10%
O=C(CCN1C(=O)/C(=C/c2cccs2)SC1=S)NC1=NCCS1	-7%	?	-24%	5%	16µM*
CC(NC(=S)NC1CCCCC1)C(c1cccs1)N1CCOCC1 (stereo not given)	?	?	?	3%	8.9µM*
COc1ccc(C2NC(=S)NC3=C2CCCC3=C2SCCS2)cc1 (stereo not given)	2.3µM*	?	2.9µM*	5%	10µM*
COc1ccc(Cl)cc1Cn1c(C)c(C(=O)NCc2ccc3c(c2)OCCO3)sc1=O	?	·	18µM*	·	·
C=C(C)C(=O)OCCCCCCCCCC	·	-3%	·	6%	26%

Bioassay records from PubChem BioAssay.
